# Assay results published in ChEMBL document CHEMBL1961873, “Compounds: GSK PKIS; Assays: Nanosyn kinase panel” (2012).
# Experiments:
# [1] = biological target: Serine/threonine-protein kinase MARK2 (Homo sapiens) (UniProt Q7KZI7); details: at 1 µM
# [2] = biological target: PAS domain-containing serine/threonine-protein kinase (Homo sapiens) (UniProt Q96RG2); details: at 0.1 µM
# [3] = biological target: PAS domain-containing serine/threonine-protein kinase (Homo sapiens) (UniProt Q96RG2); details: at 1 µM
# [4] = biological target: Phosphorylase b kinase gamma catalytic chain, skeletal muscle/heart isoform (Homo sapiens) (UniProt Q16816); details: at 0.1 µM
# Phosphorylase b kinase gamma catalytic chain, skeletal muscle/heart isoform (Homo sapiens), sequence (Q16816 whole entry, looked up, canonical isoform): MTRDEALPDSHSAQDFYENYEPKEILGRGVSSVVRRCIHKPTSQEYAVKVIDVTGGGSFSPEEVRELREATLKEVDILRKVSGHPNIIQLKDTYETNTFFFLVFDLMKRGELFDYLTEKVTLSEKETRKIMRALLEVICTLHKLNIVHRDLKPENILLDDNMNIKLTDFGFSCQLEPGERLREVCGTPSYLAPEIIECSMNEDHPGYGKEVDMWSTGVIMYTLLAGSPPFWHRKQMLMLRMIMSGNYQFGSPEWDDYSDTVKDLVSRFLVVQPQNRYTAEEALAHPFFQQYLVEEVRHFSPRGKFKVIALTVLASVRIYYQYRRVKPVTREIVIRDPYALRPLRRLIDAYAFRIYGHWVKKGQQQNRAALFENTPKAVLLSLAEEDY
# [5] = biological target: Phosphorylase b kinase gamma catalytic chain, skeletal muscle/heart isoform (Homo sapiens) (UniProt Q16816); details: at 1 µM
# [6] = biological target: T1, Phosphorylase b kinase gamma catalytic chain, liver/testis isoform (Homo sapiens) (UniProt P15735); details: at 0.1 µM
# T1 sequence (whole entry): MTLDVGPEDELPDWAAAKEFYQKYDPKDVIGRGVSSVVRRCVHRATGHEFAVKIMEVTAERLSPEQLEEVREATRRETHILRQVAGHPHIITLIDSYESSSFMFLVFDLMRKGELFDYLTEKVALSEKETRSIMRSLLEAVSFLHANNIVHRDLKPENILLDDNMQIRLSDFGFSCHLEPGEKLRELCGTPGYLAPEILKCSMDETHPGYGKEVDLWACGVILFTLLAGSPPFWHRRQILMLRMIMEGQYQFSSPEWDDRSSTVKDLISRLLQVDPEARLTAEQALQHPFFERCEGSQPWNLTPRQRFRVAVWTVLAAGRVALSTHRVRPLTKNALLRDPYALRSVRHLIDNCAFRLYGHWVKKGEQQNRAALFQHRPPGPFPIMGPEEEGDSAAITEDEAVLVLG
# [7] = biological target: T1, Phosphorylase b kinase gamma catalytic chain, liver/testis isoform (Homo sapiens); details: at 1 µM
# [8] = biological target: Serine/threonine-protein kinase pim-1 (Homo sapiens) (UniProt P11309); details: at 0.1 µM
# Serine/threonine-protein kinase pim-1 (Homo sapiens), sequence (P11309 whole entry, looked up): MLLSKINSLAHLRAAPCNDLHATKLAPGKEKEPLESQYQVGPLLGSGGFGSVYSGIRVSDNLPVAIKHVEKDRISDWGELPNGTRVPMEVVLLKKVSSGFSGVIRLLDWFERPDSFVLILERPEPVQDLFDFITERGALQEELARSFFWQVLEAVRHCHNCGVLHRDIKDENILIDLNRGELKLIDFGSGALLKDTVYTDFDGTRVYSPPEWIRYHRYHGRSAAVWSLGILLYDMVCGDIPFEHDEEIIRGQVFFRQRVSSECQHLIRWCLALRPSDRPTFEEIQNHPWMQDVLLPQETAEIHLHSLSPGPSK
# [9] = biological target: Serine/threonine-protein kinase pim-1 (Homo sapiens) (UniProt P11309); details: at 1 µM
# [10] = biological target: Serine/threonine-protein kinase pim-2 (Homo sapiens) (UniProt Q9P1W9); details: at 0.1 µM
# Serine/threonine-protein kinase pim-2 (Homo sapiens), sequence (Q9P1W9 whole entry, looked up): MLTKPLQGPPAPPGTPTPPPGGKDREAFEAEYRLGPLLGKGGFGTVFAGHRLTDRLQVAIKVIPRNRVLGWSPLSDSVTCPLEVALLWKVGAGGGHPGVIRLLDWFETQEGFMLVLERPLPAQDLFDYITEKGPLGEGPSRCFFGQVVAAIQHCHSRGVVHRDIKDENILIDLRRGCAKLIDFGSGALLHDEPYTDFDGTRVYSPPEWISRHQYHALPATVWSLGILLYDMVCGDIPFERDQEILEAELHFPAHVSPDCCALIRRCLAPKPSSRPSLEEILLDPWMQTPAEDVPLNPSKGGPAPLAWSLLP
# [11] = biological target: Serine/threonine-protein kinase pim-2 (Homo sapiens) (UniProt Q9P1W9); details: at 1 µM
# [12] = biological target: Serine/threonine-protein kinase pim-3 (Homo sapiens) (UniProt Q86V86); details: at 0.1 µM
# [13] = biological target: Serine/threonine-protein kinase pim-3 (Homo sapiens) (UniProt Q86V86); details: at 1 µM
# [14] = biological target: T2, MAP kinase-activated protein kinase 5 (Homo sapiens) (UniProt Q8IW41); details: at 0.1 µM
# T2 sequence (whole entry): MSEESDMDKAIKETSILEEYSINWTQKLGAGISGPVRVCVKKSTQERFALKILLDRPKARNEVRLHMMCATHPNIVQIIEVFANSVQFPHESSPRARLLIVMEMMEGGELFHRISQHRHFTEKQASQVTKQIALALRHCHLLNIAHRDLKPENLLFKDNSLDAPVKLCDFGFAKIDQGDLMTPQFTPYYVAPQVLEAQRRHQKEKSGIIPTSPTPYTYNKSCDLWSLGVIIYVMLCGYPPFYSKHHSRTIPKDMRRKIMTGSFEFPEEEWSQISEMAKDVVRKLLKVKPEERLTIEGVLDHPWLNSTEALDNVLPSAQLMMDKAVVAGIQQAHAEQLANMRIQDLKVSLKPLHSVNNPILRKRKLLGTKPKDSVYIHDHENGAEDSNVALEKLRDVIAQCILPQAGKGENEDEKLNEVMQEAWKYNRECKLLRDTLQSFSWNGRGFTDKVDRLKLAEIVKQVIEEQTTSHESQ
# [15] = biological target: T2, MAP kinase-activated protein kinase 5 (Homo sapiens); details: at 1 µM
# [16] = biological target: Serine/threonine-protein kinase SIK1 (Homo sapiens) (UniProt P57059); details: at 0.1 µM
# Serine/threonine-protein kinase SIK1 (Homo sapiens), sequence (P57059 whole entry): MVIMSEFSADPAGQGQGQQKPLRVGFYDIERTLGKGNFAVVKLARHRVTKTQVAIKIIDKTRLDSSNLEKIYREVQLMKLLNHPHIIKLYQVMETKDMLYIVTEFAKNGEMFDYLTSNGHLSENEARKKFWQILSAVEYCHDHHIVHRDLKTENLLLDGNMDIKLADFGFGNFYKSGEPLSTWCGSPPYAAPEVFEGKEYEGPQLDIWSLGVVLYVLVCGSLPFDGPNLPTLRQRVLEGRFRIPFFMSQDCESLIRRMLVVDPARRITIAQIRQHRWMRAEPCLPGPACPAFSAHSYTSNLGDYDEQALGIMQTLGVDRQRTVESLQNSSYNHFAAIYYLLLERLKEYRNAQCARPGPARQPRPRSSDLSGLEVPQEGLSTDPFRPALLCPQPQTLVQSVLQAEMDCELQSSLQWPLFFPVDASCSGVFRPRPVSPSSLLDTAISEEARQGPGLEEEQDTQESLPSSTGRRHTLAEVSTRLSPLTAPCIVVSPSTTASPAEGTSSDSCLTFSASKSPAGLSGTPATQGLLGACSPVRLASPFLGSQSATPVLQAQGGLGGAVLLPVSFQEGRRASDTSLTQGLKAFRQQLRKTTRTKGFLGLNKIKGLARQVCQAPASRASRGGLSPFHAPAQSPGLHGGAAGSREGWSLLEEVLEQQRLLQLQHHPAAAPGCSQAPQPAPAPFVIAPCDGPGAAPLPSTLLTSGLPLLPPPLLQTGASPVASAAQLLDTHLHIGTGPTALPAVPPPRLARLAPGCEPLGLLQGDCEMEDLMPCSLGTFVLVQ
# [17] = biological target: Serine/threonine-protein kinase SIK1 (Homo sapiens) (UniProt P57059); details: at 1 µM
# [18] = biological target: Serine/threonine-protein kinase SIK2 (Homo sapiens) (UniProt Q9H0K1); details: at 0.1 µM
# Serine/threonine-protein kinase SIK2 (Homo sapiens), sequence (Q9H0K1 whole entry, looked up): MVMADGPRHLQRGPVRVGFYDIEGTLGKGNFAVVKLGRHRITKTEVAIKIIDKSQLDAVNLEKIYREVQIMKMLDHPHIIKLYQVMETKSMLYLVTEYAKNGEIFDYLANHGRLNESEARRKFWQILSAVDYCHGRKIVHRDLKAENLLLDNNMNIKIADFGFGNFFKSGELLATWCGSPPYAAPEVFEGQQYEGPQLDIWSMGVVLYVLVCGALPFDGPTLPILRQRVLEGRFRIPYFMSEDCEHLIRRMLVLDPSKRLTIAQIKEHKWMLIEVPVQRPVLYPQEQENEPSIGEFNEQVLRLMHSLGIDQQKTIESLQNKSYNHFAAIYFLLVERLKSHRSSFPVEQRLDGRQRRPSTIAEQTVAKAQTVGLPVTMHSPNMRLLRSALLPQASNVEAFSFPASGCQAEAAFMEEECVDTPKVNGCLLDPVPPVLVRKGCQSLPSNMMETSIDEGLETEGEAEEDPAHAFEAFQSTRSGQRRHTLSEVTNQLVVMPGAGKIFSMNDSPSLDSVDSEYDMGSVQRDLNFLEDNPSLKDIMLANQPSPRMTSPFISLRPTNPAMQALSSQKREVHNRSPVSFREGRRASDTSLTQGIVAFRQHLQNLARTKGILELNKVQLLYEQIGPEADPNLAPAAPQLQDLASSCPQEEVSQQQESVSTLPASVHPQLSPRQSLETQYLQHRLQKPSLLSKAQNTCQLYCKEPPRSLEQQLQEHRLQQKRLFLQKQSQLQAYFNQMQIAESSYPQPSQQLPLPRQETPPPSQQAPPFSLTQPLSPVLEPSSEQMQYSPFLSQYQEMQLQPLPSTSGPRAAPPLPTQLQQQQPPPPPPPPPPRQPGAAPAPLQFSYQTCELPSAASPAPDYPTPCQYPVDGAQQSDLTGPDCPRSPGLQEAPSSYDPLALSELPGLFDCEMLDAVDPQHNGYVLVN
# [19] = biological target: Serine/threonine-protein kinase SIK2 (Homo sapiens) (UniProt Q9H0K1); details: at 1 µM
# [20] = biological target: T3, Serine/threonine-protein kinase TBK1 (Homo sapiens) (UniProt Q9UHD2); details: at 0.1 µM;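 also: values are the mean TBK1 inhibition, taken from the GSK PKIS screening data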
# T3 sequence (whole entry): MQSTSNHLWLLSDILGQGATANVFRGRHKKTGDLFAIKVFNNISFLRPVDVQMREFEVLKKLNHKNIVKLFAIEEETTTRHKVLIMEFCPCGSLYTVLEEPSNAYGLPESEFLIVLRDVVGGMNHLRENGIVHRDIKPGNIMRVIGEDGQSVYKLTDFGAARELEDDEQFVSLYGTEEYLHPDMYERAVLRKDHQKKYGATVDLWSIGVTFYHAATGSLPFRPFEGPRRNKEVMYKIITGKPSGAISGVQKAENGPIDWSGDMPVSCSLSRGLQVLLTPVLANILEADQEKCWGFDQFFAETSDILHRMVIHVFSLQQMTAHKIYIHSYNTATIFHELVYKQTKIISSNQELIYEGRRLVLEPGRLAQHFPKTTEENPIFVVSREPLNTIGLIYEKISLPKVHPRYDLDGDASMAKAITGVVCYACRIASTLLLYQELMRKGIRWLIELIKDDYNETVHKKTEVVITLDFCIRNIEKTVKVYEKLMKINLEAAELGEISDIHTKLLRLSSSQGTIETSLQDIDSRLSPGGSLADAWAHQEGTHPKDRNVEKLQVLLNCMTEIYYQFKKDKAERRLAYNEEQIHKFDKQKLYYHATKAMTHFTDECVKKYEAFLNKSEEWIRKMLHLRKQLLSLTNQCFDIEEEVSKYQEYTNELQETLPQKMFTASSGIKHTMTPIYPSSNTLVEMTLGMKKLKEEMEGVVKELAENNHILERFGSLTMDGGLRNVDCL
# Serine/threonine-protein kinase MARK2 (Homo sapiens), sequence (Q7KZI7 whole entry, the tested form may be a part): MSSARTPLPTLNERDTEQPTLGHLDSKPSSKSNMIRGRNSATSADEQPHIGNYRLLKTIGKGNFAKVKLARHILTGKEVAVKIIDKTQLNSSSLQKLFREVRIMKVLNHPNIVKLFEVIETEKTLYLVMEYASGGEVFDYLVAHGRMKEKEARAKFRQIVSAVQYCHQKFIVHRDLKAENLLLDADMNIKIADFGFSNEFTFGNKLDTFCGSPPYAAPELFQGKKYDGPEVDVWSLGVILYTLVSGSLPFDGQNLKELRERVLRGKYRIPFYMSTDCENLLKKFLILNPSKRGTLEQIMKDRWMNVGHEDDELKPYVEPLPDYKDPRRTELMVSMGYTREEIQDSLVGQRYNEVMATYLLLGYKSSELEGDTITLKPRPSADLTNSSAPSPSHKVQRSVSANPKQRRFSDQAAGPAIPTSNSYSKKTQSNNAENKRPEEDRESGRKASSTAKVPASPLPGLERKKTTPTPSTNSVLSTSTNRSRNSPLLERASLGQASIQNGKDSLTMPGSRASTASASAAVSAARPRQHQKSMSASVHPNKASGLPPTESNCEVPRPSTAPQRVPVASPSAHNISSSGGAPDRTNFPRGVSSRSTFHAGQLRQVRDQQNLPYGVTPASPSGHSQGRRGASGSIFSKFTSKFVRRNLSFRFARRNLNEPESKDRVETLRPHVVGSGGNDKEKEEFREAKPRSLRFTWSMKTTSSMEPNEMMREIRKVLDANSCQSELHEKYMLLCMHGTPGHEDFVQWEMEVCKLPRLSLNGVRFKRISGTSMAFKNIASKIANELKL
Structure (SMILES),inhibition [1] [%],inhibition [2] [%],inhibition [3] [%],inhibition [4] [%],inhibition [5] [%],inhibition [6] [%],inhibition [7] [%],inhibition [8] [%],inhibition [9] [%],inhibition [10] [%],inhibition [11] [%],inhibition [12] [%],inhibition [13] [%],inhibition [14] [%],inhibition [15] [%],inhibition [16] [%],inhibition [17] [%],inhibition [18] [%],inhibition [19] [%],inhibition [20] [%]
O=C(Nc1n[nH]c2nc(-c3ccc(O)cc3)c(Br)cc12)C1CC1,5.24,0.21,0.71,7.64,10.7,6.68,7.34,19.7,65.5,45.5,75.2,31.9,73.9,2.42,3.04,6.92,17.1,14.2,19.9,4.12
Fc1ccc(-c2nc3n(c2-c2ccncc2)CCS3)cc1,1.88,-0.27,-1.64,5.2,4.39,4.24,2.33,0.77,2.11,-3.25,-3.08,-1.3,-1.87,1.2,0.34,5,13.5,1.21,7.35,2.27
NS(=O)(=O)c1ccc(N/N=C2\C(=O)Nc3ccc(C(=O)NCCCn4ccnc4)cc32)cc1,9.93,0.17,2.55,9.94,25.8,3.91,10,2.53,15.6,0.82,7.42,3.06,18.9,1.4,4.54,7.49,13.9,9.61,12.7,3.93
COc1cccc(/C=N/Nc2ncnc3c2cnn3-c2cccc(OC)c2)c1,0.57,-0.3,-1.16,0.94,2.68,3.6,2.4,0.63,1.58,-0.75,-0.53,0.38,0.16,0.99,1.08,5.07,8.61,5.87,6.63,3.28
CN(C)CCOc1ccc(-c2cc(-c3ccc4c(c3)CCC4=NO)c(-c3ccncc3)o2)cc1,0.33,1.53,1.21,1.83,5.45,-1.99,-1.19,0.55,0.18,-0.09,0.08,1.08,0.13,-0.29,-0.04,0.11,6.09,-4.64,-1.24,-2.4
C#Cc1cccc(Nc2ncnc3ccc(OCCCCNCCS(C)(=O)=O)cc23)c1,2.74,0.02,4.19,5.74,19,5.8,6.86,6.27,39.5,-2.91,-1.09,6.18,36.2,2.33,2.73,8.26,38.7,5.71,27.5,1.72
CCc1ccc(Oc2nccc(-c3c(-c4ccc(F)cc4)ncn3C3CCNCC3)n2)cc1,4.62,-0.7,0.69,1.39,2.98,5.05,5.44,2.14,1.74,0.08,0.04,1.11,3.63,1.38,2,5.66,14.7,3.65,19.4,4.53
COc1cc2ncn(-c3cc(OCc4ccccc4C(F)(F)F)c(C(C)=O)s3)c2cc1OC,1.04,0.79,1,2.96,2.39,4.43,4.18,-0.09,0.89,0.28,0.86,0.65,-0.5,1.07,0.82,-0.57,5.68,-0.99,7.06,2.89
CCc1cccc(CC)c1/C=C/c1cncc(C(=O)NC)c1,1.59,0.55,-0.71,0.98,3.16,3.56,0.53,1.04,1.26,-0.07,-0.07,-0.9,-2.15,0.86,-0.1,0.91,6.26,1.69,-1.33,0.14
Fc1ccc(-c2c(-c3ccncc3)nc3n2CCS3)cc1,1.79,-0.68,-0.44,4.14,4.63,1.99,3.28,-0.78,0.06,-3.15,-3.85,0.35,0.43,1.37,1.61,5,7.55,5.11,5.89,0.11
NC(=O)Cc1ccccc1Oc1nccc(-c2c(-c3ccc(F)cc3)ncn2C2CCNCC2)n1,2.22,0.15,-0.7,4.43,6.28,2.61,0.83,0.4,0.97,0.18,0.59,-1.38,0.63,0.43,-0.72,3.93,4.7,3.81,-3.54,5.2
O=C1NC(=O)C(c2cccc(Cl)c2)=C1Nc1ccc(Cl)c(C(=O)O)c1,0.4,0.25,1.42,3.55,5.32,4.58,5.29,-0.66,-0.28,-0.18,-0.53,0.54,0.43,1.73,2.67,4.05,5.1,10.7,4.62,2.24
CNC(=O)c1cncc(/C=C/c2c(C)cccc2C)c1,0.9,1.4,0.92,0.1,-0.59,2.11,0.8,0.92,1.36,-4.04,-3.47,1.2,2.65,-0.02,-0.41,26.2,76,7.18,27.6,0.21
